Screens from PubChem BioAssay.
FLuc inh = blocks Photinus pyralis firefly luciferase activity; P08659; purified firefly luciferase, luminescence, 8 min; Potency, µM (top dose mostly 57.1 µM), for the others: top-dose activity change, negative = inhibition, hits mostly inhibitors; 72,000 compounds, 2.2% hits; active = well fitted inhibition curve with a large enough effect; inconclusive = small, poorly fitted or top-dose-only effect; also: % is scaled to controls: 0 for no effect and ±100 for the full control effect; nearly all actives have a fitted effect of over 40% in size
Target sequence (P08659 whole entry, looked up): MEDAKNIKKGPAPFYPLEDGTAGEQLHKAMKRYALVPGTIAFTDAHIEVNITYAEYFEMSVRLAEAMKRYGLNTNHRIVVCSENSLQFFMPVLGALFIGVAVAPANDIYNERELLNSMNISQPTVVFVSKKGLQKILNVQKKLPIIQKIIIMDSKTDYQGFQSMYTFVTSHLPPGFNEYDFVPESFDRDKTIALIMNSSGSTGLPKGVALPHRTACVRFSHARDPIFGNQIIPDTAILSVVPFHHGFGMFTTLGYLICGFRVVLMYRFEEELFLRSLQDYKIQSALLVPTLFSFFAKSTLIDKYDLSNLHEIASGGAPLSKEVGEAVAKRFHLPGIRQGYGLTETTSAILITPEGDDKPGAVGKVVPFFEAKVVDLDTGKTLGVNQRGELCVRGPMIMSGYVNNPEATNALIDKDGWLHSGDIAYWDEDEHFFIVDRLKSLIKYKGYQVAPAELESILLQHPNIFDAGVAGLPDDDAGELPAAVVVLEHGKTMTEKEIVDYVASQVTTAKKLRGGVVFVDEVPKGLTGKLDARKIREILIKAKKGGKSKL
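Titration-based qHTS; buffer 50 mM imidazole pH 7.2, 50 mM KCl, 7 mM MgCl2, 10 uM ATP, 0.01% Tween 20, 0.05% BSA; luciferase/luciferin detector mix added after compound; 8 min, ambient; luminescence.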
Bst PK mod = pyruvate kinase (B. stearothermophilus) modulation. 51,000 compounds, 1.2% hits. Potency, µM. purified pyruvate kinase, luminescence ATP production; ribose 5-phosphate activator present at AC10. AID 361; in the data active = potency below about 11 µM; inconclusive = mostly about 12 µM to 25 µM;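 the screen sought inhibitors and activators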;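 also: scaled between full activation by ribose 5 phosphate and full inhibition by luteolin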
GBA mod = modulators of human glucocerebrosidase; P04062; purified enzyme, resorufin glucoside fluorescence (screen aimed at inhibitors), 20 min; Potency, µM; 48,000 compounds, 1.1% hits; in the data active = potency below about 15 µM; inconclusive = mostly about 16 µM to 33 µM;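 also: the screen sought inhibitors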
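Normal human glucocerebrosidase (0.2 nM final) was assayed with resorufin β-D-glucopyranoside (30 uM final) in 50mM citric acid/KH2PO4, 10mM sodium taurocholate, 0.01% tween-20, pH 5.9. Compounds were titrated; fluorescence (Ex 548, Em 600) read after 20 min at RT.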
* = called active by the depositor; i = inactive; ? = inconclusive; . = no result given; ! = not active in a repeat; [ ] = remark or other dose. This is a sample that favours compounds with a hit; in the whole collection about 3.4% have one here. Potency is read from the fitted curve at half-maximal effect.

SMILES | FLuc inh | Bst PK mod | GBA mod
O=C(CSc1nnnn1-c1cccc2c1CCCC2)N1CCOCC1 | -1% | 11* | .
O=c1nc2n(c3ccccc13)Cc1ccccc1-2 | 2% | >11 | >77
NC(=O)c1sc2nccc(Nc3ccccc3)c2c1N | -14% | i | >77
Cc1noc(C)c1-c1cc(NCCN2CCOCC2)ncn1 | -1%[2.29 µM] | . | .
O=C(Nc1cccnc1)c1cccnc1 | 0%[25.5 µM] | >26 | .
CC(=O)NC(C)C(=O)OCC(=O)Nc1ccc(Br)cc1 (configuration not stated) | -2% | . | .
O=C(Nc1ccc2c(c1)oc1ccccc12)N1CCOCC1 | 20µM* | ? | .
COCCn1c(COC)nc2ccccc21 | 4% | >57 | >77
COc1ccc(OC)c2[nH]c(=O)c(CCNS(=O)(=O)c3ccccc3)cc12 | 1% | ? | >77
Fc1ccc(-c2nnc(-c3ccc(Cl)cc3)o2)cc1 | -2% | . | .
COc1ccc(-c2nc3cnc(N4CCNCC4)nc3n(C3CC3)c2=O)cc1 | -1%[11.4 µM] | . | .
Cc1ccccc1-c1cc(-c2ccccc2O)n[nH]1 | ? | i | >15
CC(=O)OC[C@@H]1O[C@@H](O/N=C2/C[C@@H](O)[C@@H](O)[C@@H]3[C@@H]4C(=O)N(Cc5ccccc5)C(=O)[C@H]4CC[C@H]23)[C@H](OC(C)=O)[C@H](OC(C)=O)[C@@H]1OC(C)=O | -1%[11.4 µM] | . | .
N#Cc1nc(Cc2cccc3ccccc23)oc1NCCN1CCCCC1 | 7.9µM* | 6.3* | .
C[C@@]12C=CC(=O)C=C1CC[C@@H]1C2=CC[C@]2(C)[C@@H]1CC[C@H]2C(=O)CN1CCN(c2cc(N3CCCC3)nc(N3CCCC3)n2)CC1 | 1% | . | .
COC(=O)c1cc2c(cc1Cl)SC(=NCCCN1CCOCC1)NS2(=O)=O | 5% | >57 | 8.3*
CC(C)(C)n1ncc2c(=O)n(Cc3ccc(Cl)cc3Cl)cnc21 | -16% | 2.9* | >77
COc1cc(NC(=O)c2ccc3c(c2)OCO3)ccc1NC(=O)C(C)C | ? | 7.1* | >77
COc1ccc(-c2noc(-c3cccc(Cl)c3)n2)cc1OC | 1% | >57 | i
CCOC(=O)c1ccc(NC(=O)N2CCc3ccccc32)cc1 | 4µM* | i | >77
CC(C)Oc1cc(O)c2c(=O)c(-c3ccc(O)cc3)coc2c1 | 13µM* | . | .
O=C(NC1CCCCCCC1)C1CCN(S(=O)(=O)N2CCC3(CC2)OCCO3)CC1 | 4% | >57 | 11*
CC(C)n1cnc2cc(NCc3nc4ccccc4n3C)ccc21 | 13µM* | . | >77
c1ccc2c3c([nH]c2c1)[C@@H]1[C@H]2CC[C@H]([C@H]4CCCN[C@H]42)N1CC3 | 0%[25.5 µM] | . | .
COc1ccccc1-c1nn2c(-c3ccco3)nnc2s1 | -26%[25.5 µM] | 8.2* | .
SMILES | FLuc inh | Bst PK mod | GBA mod
O=C(NC1CCS(=O)(=O)C1)c1ccc(-c2ccc(Br)cc2)o1 (configuration not stated) | -2% | 7.8* | ?
CC(=O)N1CCC2(CC1)CCN(c1ncccn1)CC2 | 1%[11.4 µM] | . | .
Oc1cccc2ccc(SSc3ccc4cccc(O)c4n3)nc12 | 0%[11.4 µM] | . | .
N#CNC(N)=Nc1ccc(Cl)cc1 | 2%[11.4 µM] | . | .
CCOC(=O)c1cccc(NC(=O)c2cc3sccc3n2C)c1 | ? | . | >15
Cc1cnc(CNc2nc(-c3ccc(C(=O)N(C)C)cc3)nc3ccccc23)cn1 | -9%[2.29 µM] | . | .
Cc1cc2n(n1)C(c1ccco1)Nc1ccccc1-2 (configuration not stated) | -21% | 9.5* | >77
C(=C\c1ccccc1)/CN1CCN(c2ncnc3c2oc2ccccc23)CC1 | 13µM* | i | >77
COc1ccccc1CN1CCCC2(CCN(C(=O)c3cnccn3)CC2)C1 | 1%[11.4 µM] | . | .
N#CCCn1c(=O)c(-c2cccs2)nc2cnc(N3CCOCC3)nc21 | 0%[11.4 µM] | . | .
Cc1cnc(C(=O)N2CCN(S(=O)(=O)c3ccc4ccccc4c3)CC2)cn1 | 0% | . | >77
COc1ccccc1-c1noc(-c2cc(OC)c(OC)c(OC)c2)n1 | -2% | >57 | .
CS(=O)(=O)N1CCC2(CCN(Cc3ccncc3)CC2)CC1 | 1%[11.4 µM] | . | .
CC(=O)Nc1cccc(-c2nc3ccccc3c(=O)o2)c1 | -6% | i | >77
COc1ccc(-n2c(=O)c(-c3ccc(F)cc3)nc3cncnc32)cc1 | -3%[11.4 µM] | . | .
CCCCCCCC/C=C\CCCCCCCC(N)=O | 0% | . | .
O=C(Nc1cccc(-c2nc3ncccc3o2)c1)c1cc2ccccc2o1 | 16µM* | . | .
O=C1C(c2ccncc2)=C(O)c2ccccc21 | 13µM* | ? | >77
O=C1CCCC=C1[C@H](O)CCCCBr | 1%[11.4 µM] | . | .
C[C@@H](C[N+](C)(C)C)OC(N)=O | -1%[25.5 µM] | . | .
Cc1ccc(C)c([C@@H]2NC(=O)c3ccccc3N2)c1 | 0%[11.4 µM] | . | .
COCCNC(=O)c1cc(-c2ccc3c(c2)OCO3)on1 | 13µM* | . | >77
CCOc1ccc(OCC)c2sc(C)nc12 | 1% | 3.4* | >77
Fc1cc(Br)ccc1Nc1nc2ccccc2n2nnnc12 | 0% | . | .
O=C(Nc1cccnc1)C1CCCN1S(=O)(=O)c1ccc(Cl)c(Cl)c1 (configuration not stated) | 2% | 4.7* | .
SMILES | FLuc inh | Bst PK mod | GBA mod
CC(=O)c1sc(NC(=O)C=C(C)C)nc1C | -5% | >57 | >77
Cc1ccc(C(=O)NC2CCCCCC2)cc1N1CCCC1=O | 1% | >57 | >77
Cc1ccc2nc(C3CCN(C(=O)NCc4ccccc4)CC3)[nH]c2c1 | -24% | >11 | ?
Cn1c(=O)n(CCc2ccccc2)c(=O)c2c1nc1n2CCCN1Cc1ccccc1 | 3% | >57 | i
O=c1cnc2cnc(Nc3ccccc3)nc2n1CCc1ccccc1 | 1%[11.4 µM] | . | .
Oc1c(Br)cc(Br)cc1CN(Cc1cc(Br)cc(Br)c1O)C1CCCCC1 | 1%[11.4 µM] | . | .
Cc1cc(NCCCn2ccnc2)n2ncc(-c3ccccc3)c2n1 | 1.6µM* | 2* | .
CN(C)c1ncc2ncc(=O)n(CCc3ccccc3)c2n1 | 2%[11.4 µM] | . | .
O=C(OCC(=O)N1CCN(C(=O)c2ccco2)CC1)c1cc(-c2ccccc2)nc2ccccc12 | -13% | ? | >77
COCCn1c(C)cc(C(=O)COC(=O)c2c(C)nn(Cc3ccccc3)c2C)c1C | -3% | >57 | >77
Cc1cc2n(n1)C(c1ccc(O)cc1)Nc1ccccc1-2 (configuration not stated) | -21% | ? | >77
Cc1nc2sc(-c3ccccc3)cc2c(=O)n1-n1cccc1 | 20µM* | >57 | >77
COC(=O)c1sc(NC(=O)COc2ccccc2OC)nc1C | -3% | . | .
CC(C)CN1CC2(CCN(C(=O)c3csnn3)CC2)C1 | 0%[11.4 µM] | . | .
COc1cccc(-c2nnc3sc(C4CCCCC4)nn23)c1 | -1%[25.5 µM] | >26 | .
CCCn1c(C)cc(C(=O)CN2C(=O)c3ccccc3C2=O)c1C | 16µM* | . | >77
Cc1onc(-c2ccccc2)c1C(=O)OCC(=O)c1ccccc1 | 0% | >57 | >77
O=C(Nc1cccc(OC(=O)c2ccco2)c1)c1ccco1 | -6% | >57 | >77
COc1cccc(-c2cc(C(=O)N3CCN(c4ncccn4)CC3)c3ccccc3n2)c1 | 6.3µM* | . | .
COC(=O)c1ccc(C2C(C#N)=C(C)NC3=C2C(=O)CC(C)(C)C3)cc1 (configuration not stated) | -3% | >57 | 12*
CC(=O)N1CCC2(CCN(Cc3cc(C(F)(F)F)cc(C(F)(F)F)c3)CC2)CC1 | 0%[11.4 µM] | . | .
COc1cccc(Cn2c(=O)cnc3cnc(OC)nc32)c1 | 1%[11.4 µM] | . | .
CC(=O)[C@@]1(N=Nc2ccc(S(N)(=O)=O)cc2)CCOC1=O | 1%[11.4 µM] | . | .
CCn1c2ccccc2c2nc3ccccc3nc21 | -7% | . | .
COc1cccc(-c2ccc3ncnc(N4CCOCC4)c3c2)c1 | 0%[2.29 µM] | . | .
